Bioassay records (PubChem)
Tau FP inhib: qHTS for Inhibitors of Tau Fibril Formation, Fluorescence Polarization. Microtubule-associated protein tau (Homo sapiens), P10636. K18 P301L tau heparin fibrillization, Alexa594 FP, 6 h. Potency, µM (titrated, usually from 57.7 µM), usual class: inhibitors. actives 0.39% (n = 280,000); note: nearly all actives have a fitted effect of over 55% in size
Target sequence (P10636 561-689 P618L limits assumed): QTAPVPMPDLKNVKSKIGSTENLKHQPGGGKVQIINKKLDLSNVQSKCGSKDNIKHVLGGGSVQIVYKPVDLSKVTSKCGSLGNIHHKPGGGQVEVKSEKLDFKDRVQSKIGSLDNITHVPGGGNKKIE
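Steps: dispense K18 P301L tau (15 uM plus 0.24 uM Alexa 594 tracer, final) in pH 7 sodium acetate; add compound; add heparin (20 uM final); incubate 6 hr, 37 C; add ThT (30 uM final); after 1 hr ambient, read FP.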
HPGD inh: qHTS Assay for Inhibitors of HPGD (15-Hydroxyprostaglandin Dehydrogenase) | 15-hydroxyprostaglandin dehydrogenase [NAD(+)] (Homo sapiens), P15428 | purified HPGD, NADH fluorescence kinetic, PGE2 substrate | actives 4.3% (n = 150,000) | Potency, µM, hits mostly inhibitors; active = well fitted inhibition curve with a large enough effect, not every such curve was filed as active; inconclusive = small, poorly fitted or top-dose-only effect, or another doubt; inactive = no such curve, though single readings can be large or run the other way
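20 nM HPGD preincubated 15 min at room temperature with compound in 50 mM Tris-HCl pH 8, 0.01% Tween 20. Started with 1 mM NAD+ and 30 uM prostaglandin E2; NADH fluorescence (360/450 nm) read 5 times over 30-s intervals, last minus first.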
NPSR antagonist: qHTS Assay for Antagonists of the Neuropeptide S Receptor: cAMP Signal Transduction | CHO-NPSR cells, cAMP TR-FRET, antagonist mode | actives 1% (n = 220,000) | Potency, µM (titrated, usually from 38.3 µM), usual class: inhibitors | Q6W5P4 | AID 1461, 2008; note: nearly all actives have a fitted effect of over 50% in size
Target sequence (Q6W5P4 whole entry, looked up): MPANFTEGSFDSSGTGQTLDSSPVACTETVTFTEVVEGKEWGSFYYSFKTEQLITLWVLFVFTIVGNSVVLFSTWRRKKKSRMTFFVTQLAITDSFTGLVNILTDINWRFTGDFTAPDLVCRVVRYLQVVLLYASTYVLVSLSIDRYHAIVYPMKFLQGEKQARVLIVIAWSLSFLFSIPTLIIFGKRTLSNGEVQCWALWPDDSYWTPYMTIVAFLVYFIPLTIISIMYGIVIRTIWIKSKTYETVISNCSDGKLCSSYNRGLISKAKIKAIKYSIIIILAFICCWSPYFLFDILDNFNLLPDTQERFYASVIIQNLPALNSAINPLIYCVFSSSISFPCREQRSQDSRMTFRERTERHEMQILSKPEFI
Tau fluor counter: Counterscreen qHTS for Inhibitors of Tau Fibril Formation, Fluorescence Polarization | tau K18 P301L Alexa594 fluorescence, heparin fibrillization | Potency, µM (titrated, usually from 57.7 µM) | actives 0.93% (n = 280,000) | AID 1463, 2008; note: nearly all actives have a fitted effect of over 55% in size
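Human K18 P301L tau (15 uM unlabeled plus 0.24 uM Alexa 594-labeled, final) in 100 mM sodium acetate pH 7 was mixed with compound and 20 uM heparin and incubated 6 hr at 37 C.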
ALDH1A1 block: qHTS Assay for Inhibitors of Aldehyde Dehydrogenase 1 (ALDH1A1); Aldehyde dehydrogenase 1A1 (Homo sapiens), P00352; Purified ALDH1A1, NADH fluorescence, propionaldehyde substrate; Potency, µM (highest dose often 75.3 µM), actives largely listed as inhibitors; actives 7.3% (n = 220,000); AID 1030, 2008; active = well fitted inhibition curve with a large enough effect, not every such curve was filed as active; inconclusive = small, poorly fitted or top-dose-only effect, or another doubt; inactive = no such curve, though single readings can be large or run the other way
Tau fibril ThT: qHTS for Inhibitors of Tau Fibril Formation, Thioflavin T Binding. Microtubule-associated protein tau (Homo sapiens), P10636. recombinant tau K18 P301L (four-repeat tau fragment), heparin-induced fibrillization, ThT fluorescence. Potency, µM (top dose mostly 57.4 µM), usual class: inhibitors. actives 2.1% (n = 270,000); note: nearly all actives have a fitted effect of over 55% in size
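In this qHTS, human K18 P301L tau is incubated with compound and heparin for 6 hr at 37 C, and Thioflavin T fluorescence then reports fibril load.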
Large screens that a line does not name were inactive; [ ] = remark or other dose. Rows were chosen to be rich in hits. Some 9.5% of all compounds tested hit in one or more screens of this group. Unless noted, calls come from the whole dose curve; as a rule, active = well fitted curve in the direction sought with a large enough effect; inconclusive = small, poorly fitted or top-dose-only effect, or another doubt; inactive = no such curve, though single readings can be large; an effect the other way counts as inactive or inconclusive.

Nc1ccc(-c2nc3c(Cl)cc(N)cc3[nH]2)cc1	Tau FP inhib inconclusive, HPGD inh inconclusive, NPSR antagonist inconclusive, Tau fluor counter inconclusive, ALDH1A1 block inconclusive, Tau fibril ThT 20µM
Cc1sc(NC(=O)CSc2nnc(CCNC(=O)c3cccs3)n2C)nc1-c1ccccc1	none
CCN(CC)c1ccc(C=N/C(C#N)=C(\N)C#N)cc1	Tau FP inhib inconclusive, ALDH1A1 block 11µM, Tau fibril ThT 2µM
CCOC(=O)C1CCCN(C(=O)/C=C/c2ccc(Cl)cc2)C1 (centres undefined)	none (no result: HPGD inh)
Cc1cc([N+](=O)[O-])nn1CCCC(=O)Nc1sc2c(c1C(N)=O)CCCC2	HPGD inh 4.5µM
COc1cc(/C=N/N=C2/C(=O)Nc3ccccc32)ccc1O	Tau fluor counter inconclusive, Tau fibril ThT 11µM
NC(=O)C1CCN(C(=O)c2ccc3c(=O)n(Cc4ccco4)c(SCC(=O)c4ccc(F)cc4)nc3c2)CC1	ALDH1A1 block inconclusive (no result: HPGD inh)
CCC(=O)N1CCN(c2ccc(NC(=O)c3cc4ccccc4o3)cc2)CC1	Tau fluor counter inconclusive, Tau fibril ThT 2.8µM
CCOC(=O)c1cnc(SC)nc1Sc1ccccc1Cl	HPGD inh 16µM, Tau fibril ThT inconclusive
O=C1CC(NNc2ccccc2)C(=O)N1c1ccccc1 (centres undefined)	ALDH1A1 block 18µM, Tau fibril ThT inconclusive
COc1ccc(Cn2cnc([N+](=O)[O-])c2)cc1[N+](=O)[O-]	ALDH1A1 block inconclusive (no result: HPGD inh)
CCCc1nc(SCc2ccccc2Cl)n[nH]1	HPGD inh 13µM
Cc1cccc(-n2nnnc2SCC(=O)c2cc(C)n(CC3CCCO3)c2C)c1 (centres undefined)	ALDH1A1 block 7.94µM, Tau fibril ThT inconclusive
COc1ccc(-c2nc(SCC(=O)Nc3ccc4c(c3)OCCO4)c(-c3ccc(F)cc3)[nH]2)cc1	Tau FP inhib inconclusive, Tau fluor counter 8.91µM[quencher] (no result: HPGD inh, NPSR antagonist, ALDH1A1 block)
COC(=O)C1=C(C)[C@H](O)[C@@H](C)[C@](C)(c2cc(OC)c(C)c(OC)c2COc2ccccc2)O1	none (no result: NPSR antagonist)
COc1ccc(NC(=O)/C(C#N)=C/C=C/c2ccco2)cc1	Tau fibril ThT 7.1µM
O=C(NC(NC(=S)Nc1c(Cl)cc(Cl)cc1Cl)C(Cl)(Cl)Cl)OCc1ccccc1 (centres undefined)	Tau FP inhib inconclusive, NPSR antagonist inconclusive, ALDH1A1 block 3.5µM
Cc1cc(C(=O)CSc2nc3ccccc3[nH]2)c(C)n1CC1CCCO1 (centres undefined)	HPGD inh 15.8µM, ALDH1A1 block inconclusive
O=C(C1CCC1)N1CCc2cc(S(=O)(=O)NC3CCCc4ccccc43)ccc21 (centres undefined)	HPGD inh inconclusive, NPSR antagonist inconclusive
CC(=O)N1CCc2c(sc(NC(=O)CN3C(=O)CCC3=O)c2C(N)=O)C1	HPGD inh inconclusive, ALDH1A1 block inconclusive
COc1ccccc1NC(=O)CSc1oc(-c2ccccc2)nc1S(=O)(=O)c1ccccc1	Tau FP inhib inconclusive, Tau fluor counter inconclusive (no result: HPGD inh, NPSR antagonist, ALDH1A1 block)
COc1cc(N2CCCC2)ccc1[N+](=O)[O-]	ALDH1A1 block inconclusive
CC(=O)Oc1cccc(N2C(=O)C3CC=CCC3C2=O)c1 (centres undefined)	none
CCCSc1nc2c(c(=O)[nH]1)C(c1ccc(F)cc1F)CC(=O)N2 (centres undefined)	none (no result: HPGD inh, NPSR antagonist, ALDH1A1 block)
CCOc1ccc(C=Nc2cccc3ncccc23)cc1	ALDH1A1 block 18µM (no result: HPGD inh)
O=C1OC(c2ccc(Cl)cc2)/C(=C(/O)c2ccccc2)C1=O (centres undefined)	ALDH1A1 block 7.94µM
O=C(c1cc2ccccc2o1)N1CCCC1	Tau fibril ThT inconclusive (no result: HPGD inh)
Cc1cccc(N2CCN(C(=O)c3cnn(-c4cccc(Cl)c4C)c3C3CCNCC3)CC2)c1C	none (no result: HPGD inh, NPSR antagonist, ALDH1A1 block)
Cc1ccc(S(=O)(=O)Cn2nnnc2C(C)N2CCN(C(=O)c3ccco3)CC2)cc1 (centres undefined)	ALDH1A1 block 25µM
COc1cc(/C=C2\NC(=S)N(C)C2=O)ccc1O	ALDH1A1 block inconclusive, Tau fibril ThT inconclusive (no result: HPGD inh)
O=C(Cc1ccccc1)NCC(=O)OCC(=O)c1ccc(OC(=O)c2ccccc2)cc1	none
O=c1[nH]c(=O)n(Cc2ccccc2)c2nc(-c3ccc(Oc4ccc(F)cc4)c([N+](=O)[O-])c3)n(CCO)c12	NPSR antagonist 6.3µM, Tau fibril ThT inconclusive
COc1cc(-c2nc(SCC(=O)Nc3ccc(C)cc3)c(-c3ccc(F)cc3)[nH]2)cc(OC)c1OC	Tau fluor counter 4.5µM[quencher] (no result: HPGD inh, NPSR antagonist, ALDH1A1 block)
CCOc1ccc(-c2cn3nc(CC(C)C)sc3n2)cc1	Tau fibril ThT inconclusive (no result: HPGD inh, NPSR antagonist, ALDH1A1 block)
COc1ccc(OC)c(C2C=C(C34CC5CC(CC(C5)C3)C4)NC(=S)N2)c1 (centres undefined)	ALDH1A1 block 2.5µM
COc1cc(/C=C2\COC/C(=C\c3cc(OC)c(OC)c(OC)c3)C2=O)cc(OC)c1OC	Tau FP inhib inconclusive, NPSR antagonist inconclusive, ALDH1A1 block inconclusive, Tau fibril ThT 8.9µM (no result: HPGD inh)
COc1ccc(CCCc2n[nH]c(=S)n2C)cc1C	none (no result: HPGD inh)
CCOc1ccc(C(=O)NC(=S)Nc2cccc(NC(=O)c3ccco3)c2)cc1[N+](=O)[O-]	Tau fluor counter inconclusive, ALDH1A1 block 3.2µM, Tau fibril ThT inconclusive
COc1ccc(NS(=O)(=O)c2ccc3oc(Nc4ccc5c(c4)OCCO5)nc3c2)cc1	Tau FP inhib inconclusive, NPSR antagonist inconclusive, Tau fluor counter 13µM[quencher], ALDH1A1 block inconclusive, Tau fibril ThT inconclusive
Cc1ccc(NNC2CC(=O)N(c3cccc(Cl)c3)C2=O)cc1 (centres undefined)	Tau fluor counter inconclusive, ALDH1A1 block 25µM, Tau fibril ThT inconclusive (no result: HPGD inh)
Cc1noc2ncc(C(=O)c3cc(F)ccc3O)cc12	none
O=C(CSc1nc2[nH]ncc2c(=O)n1-c1ccccc1)N1CCCCCC1	ALDH1A1 block 5µM (no result: HPGD inh)
CC(=O)Nc1ccc(NC(=O)Nc2ccc3c(c2)N(C)C(=O)CS3)cc1	ALDH1A1 block inconclusive (no result: HPGD inh)
O=C(N/N=C/C(Br)=C/c1ccccc1)c1ccncc1	Tau FP inhib inconclusive, Tau fibril ThT inconclusive (no result: HPGD inh, ALDH1A1 block)
C=CCn1c(-c2cccc(Cl)c2)n[nH]c1=S	HPGD inh inconclusive, ALDH1A1 block 11µM
O=[N+]([O-])c1cccnc1N1CCC(c2cc(-c3ccc(Cl)cc3Cl)n[nH]2)CC1	NPSR antagonist inconclusive, Tau fluor counter inconclusive, Tau fibril ThT 12.6µM
O=C1C(Nc2ccc(O)cc2)=C/C(=N/S(=O)(=O)c2cccs2)c2ccccc21	Tau FP inhib inconclusive, NPSR antagonist 6.3µM, Tau fluor counter 13µM[quencher], ALDH1A1 block inconclusive, Tau fibril ThT 13µM (no result: HPGD inh)
